Cav32 inh – blocks human Cav3.2 T-type calcium channel; Cav3.2-expressing cells, Fluo-4 calcium fluorescence FDSS; stronger effect = lower value; 100,000 compounds, 4% hits; AID 449739; B-score at 10 µM;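 active means single-dose well whose peak fluorescence ratio is a statistical outlier from its plate by either plate-standardised score or position-corrected B-score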
CD11b adhes enh – increases human CD11b/CD18 adhesion to fibrinogen; P05107+P11215; K562 CD11b/CD18 adhesion to fibrinogen, ATPlite luminescence; activation, % at 10 µM; 93,000 compounds, 0.07% hits; AID 1499;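 active means 10 µM primary screen giving 50% or more activity, confirmed by 40% or more on retest at that dose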
Target sequence (P05107 whole entry, looked up, other chains not shown): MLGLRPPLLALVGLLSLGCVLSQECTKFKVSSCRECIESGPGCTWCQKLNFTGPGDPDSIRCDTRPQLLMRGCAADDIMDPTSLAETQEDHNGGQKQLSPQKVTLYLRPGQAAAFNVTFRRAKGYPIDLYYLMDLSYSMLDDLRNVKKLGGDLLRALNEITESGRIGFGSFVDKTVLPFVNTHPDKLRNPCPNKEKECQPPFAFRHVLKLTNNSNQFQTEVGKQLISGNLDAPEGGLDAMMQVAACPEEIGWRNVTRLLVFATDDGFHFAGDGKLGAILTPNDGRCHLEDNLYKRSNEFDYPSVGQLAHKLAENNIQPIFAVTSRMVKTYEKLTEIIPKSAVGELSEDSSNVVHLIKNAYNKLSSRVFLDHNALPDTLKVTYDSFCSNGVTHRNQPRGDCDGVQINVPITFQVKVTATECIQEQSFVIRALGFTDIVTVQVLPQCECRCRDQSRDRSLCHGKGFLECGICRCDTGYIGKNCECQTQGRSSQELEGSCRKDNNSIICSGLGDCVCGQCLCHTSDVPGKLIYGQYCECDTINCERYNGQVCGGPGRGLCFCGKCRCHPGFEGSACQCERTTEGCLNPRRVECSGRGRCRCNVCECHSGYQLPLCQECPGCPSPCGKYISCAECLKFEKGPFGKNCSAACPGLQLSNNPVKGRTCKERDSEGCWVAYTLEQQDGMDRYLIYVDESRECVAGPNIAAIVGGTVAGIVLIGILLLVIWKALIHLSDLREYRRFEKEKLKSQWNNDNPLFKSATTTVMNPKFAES
Ecoli WT expand – E. coli BW25113 growth inhibition, expanded screen | OD600 absorbance | AID 710 | 98,000 compounds, 0.15% hits | growth inhibition, % at 100 µM;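 active means growth inhibition above about 50% at one test dose, limit read from the data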;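 further: growth measured after 20 h incubation at 37 °C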
Mac1 fbg inh – inhibitors of human CD11b/CD18 binding to fibrinogen; K562 CD11b/CD18 adhesion to fibrinogen, ATPlite luminescence; Mn2+ added to activate the integrin; inhibition, % at 10 µM; 93,000 compounds, 0.54% hits;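 active means primary inhibition of 50% or more at 10 µM, then 40% or more on retest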
The depositor's hits bear a star; . = no result given. The sample as a whole holds a higher share of hits than the screen did.

SMILES	Cav32 inh	CD11b adhes enh	Ecoli WT expand	Mac1 fbg inh
COc1ccc(NC(=O)C23CC4CC(C2)CC(n2cnc(Br)n2)(C4)C3)c(OC)c1	3.4*	1	-3	18
O=c1cc(O)nc(SCc2ccc(Cl)cc2)[nH]1	-6.9*	1	5	-16
Cc1ccccc1C(=O)c1cccn1CC(=O)NCc1ccc2c(c1)OCO2	-2.1	-1	1	5
Cc1ccc(-c2noc(CSc3nnc(Cc4ccccc4)n3-c3ccc(Cl)cc3)n2)cc1	-5.4*	-1	-35	13
CN1CCN(S(=O)(=O)c2cccc([N+](=O)[O-])c2)CC1	0.45	.	.	.
COc1cc2c(c(OC)c1CC=C(C)C)C[C@H](c1ccc(O)cc1O)CO2	-0.45	.	.	.
CCN(c1ccccc1)S(=O)(=O)c1ccc(OCc2c(C)noc2C)cc1	-4.4*	-2	-8	3
CCN(CC)S(=O)(=O)c1ccc(NC(=O)Cn2c(=O)sc3ccccc32)cc1	-6.1*	-3	-7	13
Cc1ccccc1CN1[C@@H](C(C)C)COCCS1(=O)=O	0.41	.	.	.
CSC(=NC#N)N1CCN(c2cccc(Cl)c2)CC1	-0.19	.	8	.
Brc1ccc(CSc2nnc(-c3ccccn3)n2Cc2ccco2)cc1	-5.1*	-4	-10	18
CC(C)c1ccc(NC(=O)C(c2ccccc2)N2CCC3(CC2)OCCO3)cc1 (centres undefined)	-7.4*	3	1	-7
Clc1ccc(OCCn2ccnc2)c2ccccc12	0.045	-6	64*	-6
CC(=O)NC(CC(C)C)C(=O)NC(CO)C(=O)NC(CCC(=O)O)C(=O)NC(C)C(=O)NC(CC(C)C)C(N)=O (centres undefined)	0.62	.	.	.
Cn1cc(Cl)c(C(=O)OCC(=O)Nc2nc(-c3ccc(Br)cc3)cs2)n1	-5.9*	.	.	.
COc1ccc(N(C(=O)Cn2cnc3ccccc32)C(C(=O)NC2CCCCC2)c2ccccc2)cc1 (centres undefined)	-3.5*	1	-6	-6
O=C(Nc1ccc2c(c1)OCO2)N1CCOCC1	-0.0021	-1	-1	0
O=C(COC(=O)CCc1ccc(S(=O)(=O)N2CCCCC2)cc1)Nc1ccc2c(c1)OCO2	-5.5*	1	-15	16
NC(=O)c1c(NC(=O)c2ccccc2)sc2c1CCc1ccccc1-2	0.56	-1	1	-1
O=C(OCc1nc2ccccc2s1)c1cccs1	-5.2*	-2	9	5
CSc1oc(-c2ccco2)nc1S(=O)(=O)c1ccc(Br)cc1	-1.8	0	-17	-41
COc1cccc(NC(=O)CCc2nc(-c3ccccc3F)no2)c1	-0.22	-2	7	4
O=C(CSc1nnc(-c2ccc(Cl)cc2)n1Cc1ccco1)NCc1ccc2c(c1)OCO2	-5.3*	3	2	-1
O=C(NNC(=S)NC(=O)c1ccccc1[N+](=O)[O-])c1ccccc1	-3.7	.	.	.
CCCn1c(=O)c(C(=O)Nc2ccccc2C(=O)OCC)c(O)c2ccccc21	0.043	0	-17	10
SMILES	Cav32 inh	CD11b adhes enh	Ecoli WT expand	Mac1 fbg inh
COc1ccccc1C(=O)Nc1nnc(-c2ccc(Cl)cc2)o1	-2.1	.	.	.
COc1ccc(CNc2nc3c(c(=O)n(Cc4ccc(Cl)cc4)c(=O)n3C)n2C)cc1	-7.5*	0	-9	32
CN1CCN(c2ccc([N+](=O)[O-])cc2/C=N/NC(=O)c2ccc(F)cc2)CC1	.	1	2	6
Cc1ccc(S(=O)(=O)Nc2nc(C)c(NC(=O)Nc3ccc(Cl)cc3Cl)s2)cc1	-3.2	.	-2	.
CCOc1ccc(C(=O)NC(=S)N(Cc2ccccc2)Cc2ccccc2)cc1	-4.6*	.	-15	.
CCc1ccc(OCc2nc(-c3ccccn3)no2)c(Br)c1	-4.6*	-8	14	44
CCOC(=O)C1C(=O)NC(SCC(N)=O)=C(C#N)C1c1ccccc1OCC (centres undefined)	-0.022	0	5	-9
CC(C)Cn1cnc2c(c(-c3ccccc3)c(-c3ccccc3)n2Cc2ccco2)c1=N	-8.3*	-1	16	14
CC(C)C(=O)NC(=S)Nc1ccc(S(=O)(=O)NC(C)(C)C)cc1	-1.1	6	-3	6
CNC(=O)C12CC3CC(CC(Cl)(C3)C1)C2	.	0	.	12
O=C(Nc1nc(-c2ccc3c(c2)OCO3)cs1)C1COc2ccccc2O1 (centres undefined)	-5.3*	-6	-7	35
COCCNc1nc(SCc2ccccc2)nc2sc3c(c12)CCC3	-4.5*	.	-14	.
Cc1ccc2c(c1)C(c1ccccc1)N(C(=O)c1ccc(Br)o1)CC(=O)N2 (centres undefined)	.	0	-4	-7
COc1ccc(-c2oc(NC(C)=O)c(C#N)c2-c2ccc(OC)cc2)cc1	-0.72	-6	-4	-27
COc1ccc(-c2n[nH]c3c2C(c2ccc(OC)c(OC)c2)N(c2ccccc2)C3=O)cc1 (centres undefined)	-5.6*	0	-7	12
